One may read the inhibition as the drop in the measured response relative to a control, in per cent.

In this test the target is Solute carrier family 2, facilitated glucose transporter member 1 (Homo sapiens) (UniProt P11166). The test can be described thus: ST_JUDE_LEISH: Cytotoxicity at 2uM final concentration against transgenic Leishmania Mexicana promastigotes LmGLUT1 that are glucose transport deficient and complemented with the human glucose transporter GLUT1. Activity is measured by DNA content using SYBR green in vitro. Type of test: functional.
Solute carrier family 2, facilitated glucose transporter member 1 (Homo sapiens), sequence (P11166 whole entry): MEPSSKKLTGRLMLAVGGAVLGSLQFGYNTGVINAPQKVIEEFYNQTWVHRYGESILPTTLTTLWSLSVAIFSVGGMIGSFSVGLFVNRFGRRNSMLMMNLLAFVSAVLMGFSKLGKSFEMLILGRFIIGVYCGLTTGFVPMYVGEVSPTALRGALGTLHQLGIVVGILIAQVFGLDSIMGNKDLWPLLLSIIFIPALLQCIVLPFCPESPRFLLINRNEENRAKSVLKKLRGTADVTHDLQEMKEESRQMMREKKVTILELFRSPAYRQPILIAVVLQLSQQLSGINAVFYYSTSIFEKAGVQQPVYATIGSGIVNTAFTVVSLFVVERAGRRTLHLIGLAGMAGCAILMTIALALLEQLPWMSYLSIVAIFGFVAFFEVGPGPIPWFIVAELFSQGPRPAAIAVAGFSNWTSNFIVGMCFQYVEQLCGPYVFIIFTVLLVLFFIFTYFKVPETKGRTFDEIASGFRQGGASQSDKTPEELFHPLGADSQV
In the case of `CCCc1cc(C(=O)N[C@@H](Cc2ccccc2)[C@H](O)CNC2CCOCC2)c(F)c(N2CCCCS2(=O)=O)c1`, the inhibition came out at 4.76%.
Take `Cc1cccc2nc(-c3ccc(-c4cccc(C(=O)NCCN5CCCC5)c4)s3)[nH]c12`: the inhibition was found to be 10.1%.
In the case of `COc1ccc(-c2cc(C(=O)N[C@@H](Cc3ccccc3)C(=O)NCCN3CCCCC3)ccc2O)cc1`, the inhibition was 5.18%.
For the compound `CCN(Cc1ccc(-c2ccc(C(F)(F)F)cc2)cc1)C(=O)Cn1c(SCc2cccc(F)c2F)cc(=O)c2cc(CN3CCCCC3)ccc21`, the inhibition stood at 0.46%.
For the compound `NS(=O)(=O)c1ccc(CNc2ccc3ncc(-c4ccc(OC(F)(F)F)cc4)n3n2)cc1`, the inhibition was determined as 4.71%.
To `CCCCc1cc(N2CCC(NC(C)=O)C2)nc(Nc2ccc(C)cc2)n1` (centres undefined) belongs 10.9%.
For the compound `CN1CCC(N2CCN(Cc3cccc(-c4cccc(-c5nc6ccccc6[nH]5)c4)c3)CC2)CC1`, the inhibition is -4.87%.
The result for `c1ccc(-c2nc(NC3CCCCC3)cc(C3CC3)n2)nc1` reads 1.84%; that for `Cc1cc(N[C@@H](Cc2ccccc2)C(=O)NC2CCCC2)nc(NCCOc2ccccc2)n1`, 1.41%; that for `O=C(Nc1ccc([N+](=O)[O-])cc1)Nc1nc2ccc(Cl)cc2s1`, 5.09%.
Take `CCN(CCCN1CCCCC1)c1cc(C)nc(Nc2ccc(C)c(C)c2)n1`: the inhibition was found to be 4.78%.
The result for `C=CCOC(=O)N1CCC(CNCc2ccc(-c3ccc(-c4nc5ccccc5[nH]4)s3)cc2)C1` (centres undefined) reads 5.91%; that for `Cn1nc(-c2ccc(NC(=O)Nc3cc(C(F)(F)F)cc(C(F)(F)F)c3)c(F)c2)c2cnc(NCCN3CCOCC3)nc21`, 2.68%; that for `N[C@@H](Cc1cc(I)c(Oc2ccc(O)c(C(=O)O)c2)c(I)c1)C(=O)O`, 3.18%.

(Values after ChEMBL document CHEMBL3433997, “St. Jude Leishmania screening dataset” (2016).)
